{"source": "PubChem BioAssay AID1053125", "about": "(Broad Institute, 2014)", "note": "Measured potencies and affinities stand elsewhere. The source made the active and inactive calls.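 The calls were made as follows: active = viability loss whose fitted half-maximal concentration is at most twice the top valid tested dose; inconclusive = flat curve with 30 to 70% loss, or poor fit; inactive = the rest.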", "data": [{"experiment": "viability loss in HepG2 liver cells – cell-based, ATP luminescence, cherry-pick, set 6, cytotoxicity control, dose response (AID 1053125);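 also: negative values mean loss of viability signal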", "conditions": "ATP luminescence (CellTiter-Glo), 72 h; series mostly up to 26 µM; activity change, negative = cytotoxicity: at the top concentration", "values": [{"smiles": "O=C(NS(=O)(=O)c1ccc(Cl)s1)c1ccccc1", "activity change, negative = cytotoxicity": "-5.86% (inactive)"}, {"smiles": "Clc1cccc(CN2CCN(Cc3nc(CCc4ccccc4)no3)CC2)c1", "activity change, negative = cytotoxicity": "-10.7% (inactive)"}, {"smiles": "COc1ccccc1N1CCN(C2CCC(C)CC2)CC1", "note": "(stereo not given)", "activity change, negative = cytotoxicity": "-3.96% (inactive)"}, {"smiles": "CSc1ccc(Cn2c(C)c(C(=O)NCCC#N)sc2=O)cc1", "activity change, negative = cytotoxicity": "-4.93% (inactive)"}, {"smiles": "CCCCN1C=C(C(=O)OC)C(c2ccccc2Cl)C(C(=O)OC)=C1", "activity change, negative = cytotoxicity": "11.9% (inactive)"}, {"smiles": "O=C(NNc1cc(N2CCCC2)nc(N2CCCC2)n1)c1ccc([N+](=O)[O-])cc1", "activity change, negative = cytotoxicity": "-4.33% (inactive)"}, {"smiles": "COCCNC(=O)c1cc2c(=O)n3cccc(C)c3nc2n(Cc2ccncc2)c1=N", "activity change, negative = cytotoxicity": "-8.89% (inactive)"}, {"smiles": "O=C(CCCN1C(=O)CSc2ncccc21)N1CCN(Cc2ccccc2)CC1", "activity change, negative = cytotoxicity": "-10.3% (inactive)"}, {"smiles": "C=CCc1c(O)c(CC)cc2c(C)cc(=O)oc12", "activity change, negative = cytotoxicity": "-9.42% (inactive)"}, {"smiles": "COC(=O)C1=CN(C)C=C(C(=O)OC)C1c1ccccc1Cl", "activity change, negative = cytotoxicity": "-5.6% (inactive)"}, {"smiles": "COc1cc(C(=O)NCCCNc2nc3c(C)cc(C)cc3cc2C#N)cc(OC)c1OC", "activity change, negative = cytotoxicity": "-12% (inactive)"}, {"smiles": "CSc1ccc(Cn2c(C)c(C(=O)NCc3cccc(Cl)c3)sc2=O)cc1", "activity change, negative = cytotoxicity": "-16% (inactive)"}, {"smiles": "CCOCCCNc1c(CC)c(C)c(C#N)c2nc3ccccc3n12", "activity change, negative = cytotoxicity": "-11.8% (inactive)"}, {"smiles": "CCCn1c(=N)c(S(=O)(=O)c2ccccc2)cc2c(=O)n3ccccc3nc21", "activity change, negative = cytotoxicity": "-9.82% (inactive)"}, {"smiles": "CCOC(=O)C1CCCN(CCCc2ccccc2)C1", "note": "(stereo not given)", "activity change, negative = cytotoxicity": "-13.1% (inactive)"}, {"smiles": "CC(=O)Oc1ccc2cc(-c3nc4ccccc4n3C)c(=O)oc2c1", "activity change, negative = cytotoxicity": "4.27% (inactive)"}, {"smiles": "Cc1ccc2nc3c(cc(C(N)=S)c(=N)n3CCCOC(C)C)c(=O)n2c1", "activity change, negative = cytotoxicity": "-1.02% (inactive)"}, {"smiles": "N=c1c(C(=O)NCC2CCCO2)cc2c(=O)n3ccccc3nc2n1Cc1ccc(Cl)cc1", "note": "(stereo not given)", "activity change, negative = cytotoxicity": "-14.8% (inactive)"}, {"smiles": "CC(=O)c1cc2ccc(O)cc2oc1=O", "activity change, negative = cytotoxicity": "-4.29% (inactive)"}, {"smiles": "O=C(c1ccc(F)cc1)C1CCN(C(=O)Nc2ccccc2Cl)CC1", "activity change, negative = cytotoxicity": "-1.49% (inactive)"}, {"smiles": "COc1cccc2c(=O)c3c(cnn3C)n(C)c12", "activity change, negative = cytotoxicity": "-1.18% (inactive)"}, {"smiles": "O=C(O)c1ccc(N2N=C(c3ccccc3)CC2c2ccccc2)cc1", "note": "(stereo not given)", "activity change, negative = cytotoxicity": "-12.1% (inactive)"}, {"smiles": "CCN1C(=O)c2cccc3c(S(=O)(=O)N(C)C)ccc1c23", "activity change, negative = cytotoxicity": "-11.1% (inactive)"}, {"smiles": "CCC(=O)N1C(C(=O)NCc2ccc(OC)cc2)CSC1c1ccc(OC)cc1", "note": "(stereo not given)", "activity change, negative = cytotoxicity": "-8.23% (inactive)"}, {"smiles": "CCOC(=O)c1oc2c(CN3CCN(CCO)CC3)c(O)c(CC)cc2c(=O)c1-c1nc2ccccc2s1", "activity change, negative = cytotoxicity": "-18% (inactive)"}, {"smiles": "Cc1cc(-n2c(=O)c(C#N)cc3c(=O)n4cccc(C)c4nc32)no1", "activity change, negative = cytotoxicity": "-6.56% (inactive)"}, {"smiles": "COc1ccc(C(=O)c2sc3nc(-c4ccc(OC)cc4)ccc3c2N)cc1", "activity change, negative = cytotoxicity": "-0.796% (inactive)"}, {"smiles": "CCN(CC)c1ccc2cc(C(N)=O)c(=O)oc2c1", "activity change, negative = cytotoxicity": "3.5% (inactive)"}, {"smiles": "CC1CCN(C(=O)COc2cccc3c2CCN(Cc2ccccc2)C3=O)CC1", "activity change, negative = cytotoxicity": "-18.4% (inactive)"}, {"smiles": "CCCN1CCc2c(sc(NC(=O)C3CCN(S(=O)(=O)c4cccs4)CC3)c2C(N)=O)C1", "activity change, negative = cytotoxicity": "-10.9% (inactive)"}, {"smiles": "O=C1c2ccccc2S(=O)(=O)c2cc(N3CCC(C(=O)N4CCCCC4)CC3)ccc21", "activity change, negative = cytotoxicity": "-6.38% (inactive)"}, {"smiles": "O=c1[nH]c2ccccc2nc1/C=C/c1ccccc1", "activity change, negative = cytotoxicity": "-10.8% (inactive)"}, {"smiles": "O=c1oc2c(CN3CCN(CCO)CC3)c(O)ccc2cc1-c1ccccn1", "activity change, negative = cytotoxicity": "-7.38% (inactive)"}, {"smiles": "COc1ccccc1C(=O)c1cc2ccc(O)cc2oc1=O", "activity change, negative = cytotoxicity": "-11% (inactive)"}, {"smiles": "CCN(CC)c1ccc2cc(S(=O)(=O)c3ccc(Cl)cc3)c(=O)oc2c1", "activity change, negative = cytotoxicity": "-11.5% (inactive)"}]}]}
